CHO-K1 Ca antag: nonselective inhibitor or artifact in parental CHO-K1 cells; AID 602250; 360,000 tested, 0.6% active; ATP-induced calcium, Fluo-8 fluorescence; inhibition, % at 3 µM;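 active = inhibition above a per-plate cutoff, the plate's mean sample inhibition plus 3 SD, cut at about 24% in these data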;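 also: 0% = DMSO plus EC80 ATP and 100% = DMSO alone without ATP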
CHRM1 PAM: human M1 muscarinic receptor positive allosteric modulators, primary screen, CHO-K1 cells, Fluo-8 calcium fluorescence, 1536-well; CHO-K1 hM1, ACh EC20; 0% = ACh EC20, 100% = maximal ACh; 360,000 tested, 0.088% active; activation, % at 3 µM; Muscarinic acetylcholine receptor M1 (Homo sapiens), P11229; AID 588819, 2011; in the data active = activation above about 19%, passing the limit was not always enough
Target sequence (P11229 whole entry, looked up): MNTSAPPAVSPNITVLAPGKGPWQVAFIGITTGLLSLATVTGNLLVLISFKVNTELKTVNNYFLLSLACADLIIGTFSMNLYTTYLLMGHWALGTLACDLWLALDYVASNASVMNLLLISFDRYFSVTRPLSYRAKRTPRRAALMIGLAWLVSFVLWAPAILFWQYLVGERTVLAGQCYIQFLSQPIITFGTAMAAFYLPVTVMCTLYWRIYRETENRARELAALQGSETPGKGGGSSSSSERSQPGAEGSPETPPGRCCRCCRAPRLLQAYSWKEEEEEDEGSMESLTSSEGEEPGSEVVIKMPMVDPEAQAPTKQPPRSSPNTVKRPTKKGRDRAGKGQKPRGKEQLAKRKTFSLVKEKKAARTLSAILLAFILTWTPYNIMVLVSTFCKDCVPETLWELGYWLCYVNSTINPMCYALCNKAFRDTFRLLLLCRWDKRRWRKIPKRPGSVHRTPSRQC
M1 antag: human M1 muscarinic receptor antagonists, primary screen, CHO-K1 cells, Fluo-8 calcium fluorescence, 1536-well; CHO-K1 hM1, ACh EC80 antagonist; 360,000 tested, 1.3% active; AID 588852, 2011; inhibition, % at 3 µM;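 active = percent inhibition above its own plate's cutoff, namely the mean of that plate's compound wells plus 3 SD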;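 also: peak over basal fluorescence ratio during 140 s after agonist addition; 0% = ACh EC80 plus DMSO and 100% = DMSO alone without agonist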
M1 PAM parental: nonselective calcium activators in parental CHO-K1 cells, primary screen, counter-screen for M1 PAM project, cell-based, Fluo-8 calcium fluorescence, full deck, 1536-well. ATP EC20; 0% at ATP EC20, 100% at ATP max. activation, % at 3 µM. 360,000 tested, 0.02% active. AID 602247, 2012;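 active = activation above the run cutoff, the mean activation of all test compounds plus 3 SD, cut at about 40% in these data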;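 also: peak over basal fluorescence ratio in a 140 s read after ATP addition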
M1 ag parental: counter-screen for M1 agonists: effect in parental CHO-K1 cells; AID 602248, 2012; 360,000 tested, 0.48% active; activation, % at 3 µM; Fluo-8 calcium fluorescence; scaled to maximal ATP response, vehicle zero; in the data active = activation above about 15%;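 also: untransfected CHO-K1 host cells lacking M1 receptor as counterscreen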
CHRM1 agonist: human M1 muscarinic receptor agonists, primary screen, Fluo-8 calcium fluorescence, CHO-K1 cells, HTS; AID 588814, 2011; Muscarinic acetylcholine receptor M1 (Homo sapiens), P11229; activation, % at 3 µM; CHO-K1 hM1, agonist mode; 0% DMSO, 100% acetylcholine EC100; 360,000 tested, 0.33% active;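 active = activation above the run's mean compound activation plus 3 SD, cut at about 16% in these data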;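 also: peak over basal fluorescence ratio within a 140 s kinetic read after compound addition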
* hit, by the source's call. Only some compounds are listed: those with a hit (about 2.4% of all), similar ones and a draw of the others.

SMILES	CHO-K1 Ca antag	CHRM1 PAM	M1 antag	M1 PAM parental	M1 ag parental	CHRM1 agonist
C#CCSc1nc(-c2cccs2)ccc1C#N	-2	-8	6	5	0	-5
Cc1ccc(C(=O)N2CCN(c3ccc(NC(=S)NC(=O)Cc4ccccc4)cc3)CC2)cc1	24*	-6	18	5	21*	-1
Nc1ccn([C@@H]2O[C@H](CNCc3cccc4c3sc3ccccc34)[C@@H](O)[C@H]2O)c(=O)n1	-7	4	-12	17	1	-2
COc1cc(C(=S)N2CCOCC2)ccc1OC(=O)c1ccc(Br)cc1	28*	-18	47*	7	12	1
COc1ccc(OCC(=O)Nc2ccc3c(c2)nc(CCN2CCCCC2)n3C)cc1	-5	-1	2	20	0	-5
COc1ccc(NS(=O)(=O)c2ccc(-c3cnc(C4CC4)o3)cc2)cc1OC	23	-12	34	-19	16*	2
Cn1c(=O)[nH]c(=O)c2c1nc(N1CCN(Cc3ccccc3)CC1)n2CCSc1ncccn1	4	-14	33*	3	5	-5
CCCCCCCCc1nc(=S)[nH][nH]1	25*	11	-12	-6	0	-4
Cc1cnc(NC(=O)COc2ccccc2)s1	25*	-2	15	-9	0	-2
O=C(CC(O)c1ccccc1)Nc1ccccn1 (stereo unspecified)	-8	6	-8	9	1	-1
Cc1ccc(C(=O)Cn2cnc3ccccc3c2=O)cc1	-16	-5	-24	30	0	-2
CN(c1ccccc1)S(=O)(=O)c1cccc(C(=O)NCC(c2cccs2)N2CCOCC2)c1 (stereo unspecified)	-4	1	-12	9	4	-2
CCN(CCCC(=O)c1ccc(F)cc1)CCc1ccccc1	0	-26	59*	1	1	-10
COc1cccc(C(=O)OCC(=O)Nc2cc(C)on2)c1OC	-8	11	-18	-11	0	0
Cc1ccc(Nc2nc3ccccc3nc2Nc2c(C)n(C)n(-c3ccccc3)c2=O)cc1	1	9	-6	12	0	-4
CCC(Cc1ccccc1)OC(=O)c1ccccc1C(=O)O (stereo unspecified)	0	0	-1	-11	0	-3
CN(C)CC/C=C1\c2ccc(F)cc2Sc2cc(F)c(Cl)cc21	0	-28	100*	19	2	-9
Cc1cc2c(NCCc3ccccc3)ncnc2s1	24*	-5	24	-16	12	4
CCN(CC)C(CNC(=O)CSc1nnnn1-c1c(C)cccc1C)c1ccco1 (stereo unspecified)	-8	-21	37*	13	1	-6
Cc1ccc(Sc2ccc(NC(=O)CCN3C(=O)NC4(CCCC4)C3=O)cc2)c(C)c1	3	-14	35*	16	4	-5
CN(C)C(=O)/C(=C\c1ccc(-c2cccc([N+](=O)[O-])c2)o1)NC(=O)c1ccccc1	-14	8	-8	10	2	-3
CC1(C)CCN2CCC(C)(C)c3c(O)ccc1c32	26*	-10	25	3	34*	23*
CCCCCCCCCCC[N+](C)(C)CC/C=C1/c2ccccc2Sc2ccc(Cl)cc21	-14	-30	99*	3	3	-10
Cn1c(N)c(-c2ccccc2)c2ccc([N+](=O)[O-])cc2c1=O	-5	-24	42*	-6	16*	62*
N#Cc1c(-c2ccccc2)nc(SCC(=O)Nc2ccc(OC(F)(F)Cl)cc2)[nH]c1=O	3	8	-10	-8	6	-3
COc1ccc(COC(=O)C2=C(C)NC(=O)NC2c2ccc(OC)c(OC)c2)cc1 (stereo unspecified)	24*	18	-10	-3	0	4

High-throughput results: PubChem, The Scripps Research Institute Molecular Screening Center
